Our source for the binding signal values is publication PMC11006913.

Numbering of substitutions follows the chain as printed.

Holding throughout (experiment): PBM; 200 nM protein, PBS
What all share (conditions): dsDNA, one strand shown

For assay [1], the target named is NKX2-5 (Homo sapiens, UniProt P52952 125-210, R139K).
The target of assay [2] is PRRX1 (Homo sapiens, UniProt P54821 80-166, F113S).
In assay [3] the target is PRRX1 (Homo sapiens, UniProt P54821 80-166).
The target in assay [4] is NKX2-5 (Homo sapiens, UniProt P52952 125-210).
In assay [5] the target is T1, NKX2-6 (Homo sapiens, UniProt A6NCS4 118-204, R150C).
T1 sequence: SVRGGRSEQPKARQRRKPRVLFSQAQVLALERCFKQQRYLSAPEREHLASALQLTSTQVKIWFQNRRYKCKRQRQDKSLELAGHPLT

For assay [6], the target named is T2, NKX2-6 (Homo sapiens, UniProt A6NCS4 118-204).
T2 sequence: T1 sequence with C33R

In assay [7] the target is T3, NKX2-6 (Homo sapiens, UniProt A6NCS4 118-204, F151L).
T3 sequence: T1 sequence with C33R, F34L

Assay [8] addresses NKX3-2 (Homo sapiens, UniProt P78367 192-278, P234S).
Assay [9] concerns the target NKX3-2 (Homo sapiens, UniProt P78367 192-278).
Assay [10] concerns the target HOXC10 (Homo sapiens, UniProt Q9NYD6 254-340).
Assay [11] has as its target HOXC10 (Homo sapiens, UniProt Q9NYD6 254-340, K271E).
For assay [12], the target named is HOXA7 (Homo sapiens, UniProt P31268 116-202).
The target in assay [13] is HOXA7 (Homo sapiens, UniProt P31268 116-202, W177C).
Assay [14] concerns the target T4, PAX4 (Homo sapiens, UniProt O43316 9-242, R200K).
T4 sequence: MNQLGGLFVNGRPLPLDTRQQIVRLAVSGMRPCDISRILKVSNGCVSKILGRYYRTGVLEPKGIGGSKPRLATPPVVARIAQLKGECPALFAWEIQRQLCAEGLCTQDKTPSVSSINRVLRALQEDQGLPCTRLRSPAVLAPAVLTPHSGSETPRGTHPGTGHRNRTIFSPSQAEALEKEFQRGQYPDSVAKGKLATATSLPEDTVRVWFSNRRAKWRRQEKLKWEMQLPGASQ

In assay [15] the target is T5, PAX4 (Homo sapiens, UniProt O43316 9-242).
T5 sequence: T4 sequence with K192R

Assay [16] deals with HOXD13 (Homo sapiens, UniProt P35453 263-343, T313R).
In assay [17] the target is T6, PAX4 (Homo sapiens, UniProt O43316 9-242, R200Q).
T6 sequence: T4 sequence with K192Q

Assay [18] has as its target HOXD13 (Homo sapiens, UniProt P35453 263-343).
Assay [19] addresses T7, PAX4 (Homo sapiens, UniProt O43316 9-242, F177V).
T7 sequence: T4 sequence with F169V, K192R

Assay [20] has as its target T8, PAX4 (Homo sapiens, UniProt O43316 9-242, F177Y).
T8 sequence: T4 sequence with F169Y, K192R

Assay [21] concerns the target HOXD13 (Homo sapiens, UniProt P35453 263-343, T313A).
The target of assay [22] is T9, PAX4 (Homo sapiens, UniProt O43316 9-242, R227W).
T9 sequence: T4 sequence with K192R, R219W

Assay [23] has as its target HOXB6 (Homo sapiens, UniProt P17509 132-218, K202E).
Assay [24] has as its target VAX1 (Homo sapiens, UniProt Q5SQQ9 86-172).
Assay [25] concerns the target VAX1 (Homo sapiens, UniProt Q5SQQ9 86-172, T142I).
For assay [26], the target named is VAX1 (Homo sapiens, UniProt Q5SQQ9 86-172, K157R).
The target of assay [27] is HOXB6 (Homo sapiens, UniProt P17509 132-218).
Chain of HOXB6 (Homo sapiens, UniProt P17509 132-218) (P17509 132-218): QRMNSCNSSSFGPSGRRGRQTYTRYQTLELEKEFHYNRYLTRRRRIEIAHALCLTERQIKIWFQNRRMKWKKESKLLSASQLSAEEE

Chain of NKX2-5 (Homo sapiens, UniProt P52952 125-210) (P52952 125-210): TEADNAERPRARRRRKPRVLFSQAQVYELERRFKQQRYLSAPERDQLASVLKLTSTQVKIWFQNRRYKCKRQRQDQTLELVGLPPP
Chain of NKX2-5 (Homo sapiens, UniProt P52952 125-210, R139K) (P52952 125-210 R139K): as the sequence (P52952 125-210) above, with R15K counted along it
Chain of PRRX1 (Homo sapiens, UniProt P54821 80-166, F113S) (P54821 80-166 F113S): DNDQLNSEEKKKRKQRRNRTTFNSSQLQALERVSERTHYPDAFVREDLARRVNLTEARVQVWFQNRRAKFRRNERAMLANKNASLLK
Chain of PRRX1 (Homo sapiens, UniProt P54821 80-166) (P54821 80-166): as the sequence (P54821 80-166 F113S) above, with S34F counted along it
Chain of VAX1 (Homo sapiens, UniProt Q5SQQ9 86-172, K157R) (Q5SQQ9 86-172 K157R): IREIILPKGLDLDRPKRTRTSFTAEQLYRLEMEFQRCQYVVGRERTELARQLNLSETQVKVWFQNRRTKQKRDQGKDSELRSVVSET
Chain of HOXD13 (Homo sapiens, UniProt P35453 263-343, T313R) (P35453 263-343 T313R): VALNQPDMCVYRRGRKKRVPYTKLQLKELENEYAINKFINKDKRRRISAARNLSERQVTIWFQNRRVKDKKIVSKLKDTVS
Chain of HOXC10 (Homo sapiens, UniProt Q9NYD6 254-340, K271E) (Q9NYD6 254-340 K271E): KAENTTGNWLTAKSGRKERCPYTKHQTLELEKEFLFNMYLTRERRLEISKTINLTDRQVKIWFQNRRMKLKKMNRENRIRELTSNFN
Chain of HOXA7 (Homo sapiens, UniProt P31268 116-202) (P31268 116-202): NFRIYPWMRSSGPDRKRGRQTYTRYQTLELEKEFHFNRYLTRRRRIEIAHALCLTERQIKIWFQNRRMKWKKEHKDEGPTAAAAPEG
Chain of HOXC10 (Homo sapiens, UniProt Q9NYD6 254-340) (Q9NYD6 254-340): as the sequence (Q9NYD6 254-340 K271E) above, with E18K counted along it
Chain of NKX3-2 (Homo sapiens, UniProt P78367 192-278, P234S) (P78367 192-278 P234S): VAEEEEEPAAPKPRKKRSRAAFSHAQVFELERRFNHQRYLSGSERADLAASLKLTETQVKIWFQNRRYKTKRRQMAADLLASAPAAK
Chain of HOXD13 (Homo sapiens, UniProt P35453 263-343) (P35453 263-343): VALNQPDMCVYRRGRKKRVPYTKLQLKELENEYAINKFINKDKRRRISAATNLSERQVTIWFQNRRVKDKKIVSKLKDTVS
Chain of HOXB6 (Homo sapiens, UniProt P17509 132-218, K202E) (P17509 132-218 K202E): as the sequence (P17509 132-218) above, with K71E counted along it
Chain of HOXD13 (Homo sapiens, UniProt P35453 263-343, T313A) (P35453 263-343 T313A): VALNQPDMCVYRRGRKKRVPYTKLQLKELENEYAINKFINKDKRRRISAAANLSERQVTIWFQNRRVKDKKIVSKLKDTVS
Chain of HOXA7 (Homo sapiens, UniProt P31268 116-202, W177C) (P31268 116-202 W177C): as the sequence (P31268 116-202) above, with W62C counted along it
Chain of VAX1 (Homo sapiens, UniProt Q5SQQ9 86-172) (Q5SQQ9 86-172): as the sequence (Q5SQQ9 86-172 K157R) above, with R72K counted along it
Chain of NKX3-2 (Homo sapiens, UniProt P78367 192-278) (P78367 192-278): as the sequence (P78367 192-278 P234S) above, with S43P counted along it
Chain of VAX1 (Homo sapiens, UniProt Q5SQQ9 86-172, T142I) (Q5SQQ9 86-172 T142I): as the sequence (Q5SQQ9 86-172 K157R) above, with T57I, R72K counted along it

As to AGCCGACA, the binding signal with NKX2-5 [1] was 8.87 upbm affinity estimate (log intensity, higher = more binding, comparable within an allelic series); in the assay with PRRX1 [2], 9.45 upbm affinity estimate (log intensity, higher = more binding, comparable within an allelic series); with PRRX1 [3], 9.49 upbm affinity estimate (log intensity, higher = more binding, comparable within an allelic series); in the assay with NKX2-5 [4], 9.05 upbm affinity estimate (log intensity, higher = more binding, comparable within an allelic series).

With CACTTAGC, the binding signal is 12.6 upbm affinity estimate (log intensity, higher = more binding, comparable within an allelic series) with NKX2-5 [1]; 9.83 upbm affinity estimate (log intensity, higher = more binding, comparable within an allelic series) in the assay with PRRX1 [2]; 11.7 upbm affinity estimate (log intensity, higher = more binding, comparable within an allelic series) with NKX2-6 [5]; 13.5 upbm affinity estimate (log intensity, higher = more binding, comparable within an allelic series) in the assay with NKX2-6 [6]; 10.8 upbm affinity estimate (log intensity, higher = more binding, comparable within an allelic series) in the assay with NKX2-6 [7]; 12.9 upbm affinity estimate (log intensity, higher = more binding, comparable within an allelic series) with NKX3-2 [8]. For the same sequence, the binding signal was 11.8 upbm affinity estimate (log intensity, higher = more binding, comparable within an allelic series) in the assay with PRRX1 [3]; 12.5 upbm affinity estimate (log intensity, higher = more binding, comparable within an allelic series) with NKX2-5 [4]; 13 upbm affinity estimate (log intensity, higher = more binding, comparable within an allelic series) with NKX3-2 [9].

As to ACACCGGG, the binding signal in the assay with NKX2-5 [1] was 8.93 upbm affinity estimate (log intensity, higher = more binding, comparable within an allelic series); in the assay with HOXC10 [10], 10.2 upbm affinity estimate (log intensity, higher = more binding, comparable within an allelic series); with HOXC10 [11] it was 10 upbm affinity estimate (log intensity, higher = more binding, comparable within an allelic series); in the assay with NKX2-5 [4], 8.94 upbm affinity estimate (log intensity, higher = more binding, comparable within an allelic series).

As for AGGCCAGC, the binding signal with NKX2-5 [1] was 8.71 upbm affinity estimate (log intensity, higher = more binding, comparable within an allelic series); in the assay with HOXA7 [12], 8.41 upbm affinity estimate (log intensity, higher = more binding, comparable within an allelic series); with HOXA7 [13], 8.42 upbm affinity estimate (log intensity, higher = more binding, comparable within an allelic series); with NKX2-5 [4] it was 8.67 upbm affinity estimate (log intensity, higher = more binding, comparable within an allelic series).

Regarding CGGTGGGC, the binding signal is 9.02 upbm affinity estimate (log intensity, higher = more binding, comparable within an allelic series) in the assay with NKX2-5 [1]; 9.41 upbm affinity estimate (log intensity, higher = more binding, comparable within an allelic series) with PAX4 [14]; 9.5 upbm affinity estimate (log intensity, higher = more binding, comparable within an allelic series) with PAX4 [15]; 9.22 upbm affinity estimate (log intensity, higher = more binding, comparable within an allelic series) with NKX2-6 [5]; 9.46 upbm affinity estimate (log intensity, higher = more binding, comparable within an allelic series) with HOXD13 [16]; 9.39 upbm affinity estimate (log intensity, higher = more binding, comparable within an allelic series) with PAX4 [17]. For the same sequence, the binding signal is 9.53 upbm affinity estimate (log intensity, higher = more binding, comparable within an allelic series) in the assay with HOXD13 [18]; 9.14 upbm affinity estimate (log intensity, higher = more binding, comparable within an allelic series) with PAX4 [19]; 9.14 upbm affinity estimate (log intensity, higher = more binding, comparable within an allelic series) in the assay with PAX4 [20]; 9.44 upbm affinity estimate (log intensity, higher = more binding, comparable within an allelic series) in the assay with HOXD13 [21]; 9.26 upbm affinity estimate (log intensity, higher = more binding, comparable within an allelic series) in the assay with PAX4 [22]; 9.07 upbm affinity estimate (log intensity, higher = more binding, comparable within an allelic series) in the assay with NKX2-5 [4].

In the case of CCTACGGA, the binding signal in the assay with NKX2-5 [1] was 8.68 upbm affinity estimate (log intensity, higher = more binding, comparable within an allelic series); with HOXB6 [23], 9.05 upbm affinity estimate (log intensity, higher = more binding, comparable within an allelic series); with VAX1 [24], 7.04 upbm affinity estimate (log intensity, higher = more binding, comparable within an allelic series); with VAX1 [25], 7.2 upbm affinity estimate (log intensity, higher = more binding, comparable within an allelic series); with VAX1 [26], 7.03 upbm affinity estimate (log intensity, higher = more binding, comparable within an allelic series); with NKX2-5 [4] it was 8.68 upbm affinity estimate (log intensity, higher = more binding, comparable within an allelic series). In addition, the binding signal in the assay with HOXB6 [27] was 8.95 upbm affinity estimate (log intensity, higher = more binding, comparable within an allelic series).
